# Screens: PubChem BioAssay, National Center for Advancing Translational Sciences (NCATS)
# This is a sample that favours compounds with a hit; in the whole collection about 19% have one here.
# DT40 TDP1 CPT: growth inhibition of DT40 Tdp1-/-;hTDP1 cells with camptothecin (screen for TDP1 inhibitors). chicken DT40 Tdp1-/-;hTDP1 cells + 20 nM CPT, ATP luminescence, 48 h. Potency, µM (highest dose often 46.2 µM), inactives show at the top dose activity change, negative = growth inhibition, usual class: inhibitors. 420,000 compounds, 12% hits. AID 686979; note: potency is the fitted concentration of half-maximal effect; nearly all actives have a fitted effect of over 55% in size
#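 Chicken DT40 Tdp1-/- cells complemented with human TDP1, 400 cells/well, exposed to compounds plus 20 nM camptothecin for at least 48 h at 37 C; viability read as ATP content by CellTiter-Glo luminescence.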
# DT40 TDP1 no CPT: qHTS for Inhibitors of human tyrosyl-DNA phosphodiesterase 1 (TDP1): qHTS in cells in absence of CPT | DT40 Tdp1-/- hTDP1 cells, no CPT, ATP luminescence, 48 h | Potency, µM (highest dose often 46.2 µM), without a hit: at the top dose activity change, negative = growth inhibition, usual class: inhibitors | 420,000 compounds, 15% hits | AID 686978, 2013; note: potency is the fitted concentration of half-maximal effect; nearly all actives have a fitted effect of over 55% in size
#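 Cells were dispensed at 400 per well, compounds added by pin tool, plates incubated ≥48 hr at 37 °C, then CellTiter-Glo added for 30 min at room temperature before luminescence reading. Line: DT40 Tdp1-/- complemented with hTDP1; camptothecin omitted.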
# HT1080-NT tox: kills 2HG-producing HT-1080-NT fibrosarcoma cells | 360,000 compounds, 1.6% hits | Potency, µM (titrated, usually from 46.1 µM), without a hit: at the highest dose activity, negative = less viability, usual class: cytotoxic | HT-1080-NT fibrosarcoma viability, CellTiter-Glo ATP luminescence, 48 h | AID 686970;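 note: NT is the 2HG producing partner of a matched IDH1 knockdown line; potency is the fitted concentration of half-maximal effect; 0% = DMSO-treated cells and -100% = media-only wells without cells; nearly all actives have a fitted effect of over 55% in size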
#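 750 cells/well, RPMI + 5% FBS; 2 h settle, compound pin-transfer, 48 h at 37 degrees C. CellTiter-Glo 10 min RT, luminescence. Normalized to DMSO and media-only wells.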
# HT1080 IDH1KD tx: kills HT-1080 cells with IDH1 knockdown; HT-1080 IDH1 knockdown viability, ATP luminescence, 48 h; Potency, µM (titrated, usually from 46.1 µM), for the others: at the top dose activity, negative = toxicity, actives largely listed as cytotoxic; 360,000 compounds, 2% hits; AID 686971;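 note: potency is the fitted concentration of half-maximal effect; 0% = DMSO wells and -100% = cell-free medium wells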
#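 Knockdown cells (IDH1KD HT-1080) received compounds 2 h after plating at 750 cells/well and were kept 48 h at 37 °C in 5% FBS RPMI. A CellTiter-Glo luminescence read gave % activity for curve fitting.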
# IL1B secr inh: inhibitors of inflammasome signaling (IL-1 beta secretion); THP-1 LPS/ATP IL-1B secretion, AlphaLISA, 16 h; stronger effect = lower value; 360,000 compounds, 4.7% hits; activity change, % at 57.5 µM; in the data active = activity change below about -50%; inconclusive = mostly about -30% to -49%
#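 Secreted IL-1B measured by AlphaLISA bead assay after 16 h compound exposure of THP-1 cells; compounds (final up to 57.5 uM) added 1 h before LPS (250 ng/mL) and ATP (1.25 mM) stimulation; lower signal means less secretion.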
# ELG1 DNA repair: ELG1-dependent DNA repair inhibition. 330,000 compounds, 2.3% hits. Potency, µM (doses to about 46.1 µM), inactives show at the top dose activity change, negative = inhibition, hits mostly inhibitors. AID 504467. HEK293T ELG1-luciferase reporter, luminescence, 16 h; DNA damage induced by 5-fluorouridine; note: potency is the fitted concentration of half-maximal effect; nearly all actives have a fitted effect of over 55% in size
#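 5-Fluorouridine DNA damage + compound/DMSO, 2,000 cells/well, 16 h, 37 °C/5% CO2. ONE-Glo, 30 min RT, luminescence. Readout = decrease in reporter signal.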
# * marks the source's active call; other numbers are inactive results; i = inactive; u = inconclusive; x = not tested or not shown. Unless noted, calls come from the whole dose curve; as a rule, active = well fitted curve in the direction sought with a large enough effect; inconclusive = small, poorly fitted or top-dose-only effect, or another doubt; inactive = no such curve, though single readings can be large; an effect the other way counts as inactive or inconclusive. Unless noted, % is set by controls: 0 for no effect and ±100 for the full control effect.
SMILES,DT40 TDP1 CPT,DT40 TDP1 no CPT,HT1080-NT tox,HT1080 IDH1KD tx,IL1B secr inh,ELG1 DNA repair
COc1ccc(C(C)(C)C)cc1NC(=O)c1[nH]c(C)c(C(C)=O)c1C,-1.5%,16.4µM*,u,-15.3%,-2.4,5.8µM*
OC1(c2ccc(Cl)c(C(F)(F)F)c2)CCN(CCCC(c2ccc(F)cc2)c2ccc(F)cc2)CC1,2.66µM*,2.99µM*,x,x,x,x
CCCc1cc(=O)oc2cc(C)cc(OCC(=O)NCCCN3CCOCC3)c12,-2.8%,-3.9%,-0.2%,-2.6%,-7.3,9.8%
COc1ccc(OC)c(NC(=O)C(=O)c2cn(CC(=O)N3CCCC3)c3ccccc23)c1,u,u,-1.8%,-8.1%,-18.9,11.6µM*
COc1ccc(N(C(C)C(=O)Nc2ccc(S(=O)(=O)N3CCCCC3)cc2)S(C)(=O)=O)cc1 (centres undefined),u,29.1µM*,-1.5%,-8.2%,5.4,-0.7%
CCC1=C(OC(=O)N(CC)CC)N2C(=O)OC(=NCCc3c[nH]c4ccccc34)[C@]2(Cc2ccccc2)[C@H]2C1=CC[C@H]1C(=O)N(c3ccccc3)C(=O)[C@H]12,u,u,2.7%,-19.8%,-28.7,-5.9%
O=C(NCc1ccc(C(=O)O)cc1)OCc1ccccc1,5.3%,-9.0%,3.2%,4.6%,1.4,16.8%
Cc1nc2ncnn2c(C)c1CCC(=O)N1CCN(c2ccccc2)CC1,15.5%,-5.1%,x,x,x,x
CC(=O)c1ccc(OCC(=O)N2CCCC(Nc3ccc(C)c(C)c3)C2)cc1 (centres undefined),-1.8%,-28.6%,-2.8%,4.3%,i,8.3%
CC(C)CN(C(=O)CSc1nc2ccccc2[nH]1)C1CCS(=O)(=O)C1 (centres undefined),-10.1%,2.2%,10.9%,20.0%,-0.6,-10.0%
C=C(C)C1CC=C(C)/C(=N/NC(=O)COc2cccc(C)c2)C1 (centres undefined),u,u,12.7%,4.0%,6.3,-15.5%
OCCN1CCN(CC/C=C2/c3ccccc3Sc3ccc(C(F)(F)F)cc32)CC1,20.6µM*,9.44µM*,20.6µM*,20.6µM*,u,7.8%
Cc1ccc(NC(=O)c2cnn(-c3ccccc3)c2NC(=O)c2ccco2)cc1,13µM*,u,1.2%,13.7%,-17.0,-16.7%
CSc1ncc(CN2CCc3c([nH]c4ccccc34)C2C(C)(C)C)cn1 (centres undefined),u,23.1µM*,0.4%,2.3%,5.9,-17.0%
C[C@H](CO)N1C[C@H](C)[C@@H](CN(C)S(=O)(=O)c2ccc(-n3cccn3)cc2)OCc2cnnn2CCCC1=O,-2.6%,5.7%,1.5%,1.8%,2.4,x
CC(=O)Nc1cc(-c2ccc(CO)cc2)cn2c(-c3cccc(C(F)(F)F)c3)cnc12,18.4µM*,23.1µM*,-29.1%,u,-27.1,x
Cc1ccc(NC(=O)c2ccc(C)cc2)cc1,4.2%,-7.3%,8.7%,22.6%,-2.3,u
Cc1cc(C)c(NC(=O)CN(C2CCCCC2)C2CCCCC2)c(C)c1,23.1µM*,16.4µM*,4.1%,4.1%,-3.8,5.0%
CC(C)CC1C(=O)N(Cc2cn(Cc3ccco3)nn2)CCS(=O)(=O)N1Cc1ccc(-c2ccc(Cl)cc2)cc1 (centres undefined),18.4µM*,13µM*,u,u,-52.6*,x
Cc1ccc(OCC(=O)N(Cc2ccco2)Cc2ccc(C)o2)cc1,16.4µM*,16.4µM*,x,x,x,x
CN1C(=O)c2cccc3c(S(N)(=O)=O)ccc1c23,-27.4%,-3.1%,-1.6%,-1.4%,-87.8*,5.6%
C[N+]1(C)C2CCC1CC(OC(=O)C(O)c1ccccc1)C2 (centres undefined),-8.2%,-1.9%,x,x,x,x
